# Sampled rows, rich in hits. Any-hit rate of the full collection: about 3.4%.
# ssDAF-12 act – activators of S. stercoralis DAF-12 nuclear receptor; HEK293 ssDAF-12/GRIP1 lit1-tk-luc reporter, luminescence; % of 3 µM dafachronic acid response; 370,000 tested, 1% active; activation, % at 6.8 µM;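 active means activation above the mean over all tested compounds plus 3 SD, cut at about 0.9% in these data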;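 further: 0% = DMSO-only wells and 100% = 3 µM delta7-dafachronic acid wells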
# NF-kB expr up – compounds increasing NF-kB expression in human neuronal cells; fold change at 12.5 µM; 190,000 tested, 1.6% active; AID 1239; NF-kB reporter expression; stronger effect = higher value; in the data active means fold change above about 3.3
# hcDAF-12 act – H. contortus DAF-12 activation, primary screen; HEK293 hcDAF-12 lit1-tk-luc reporter, luminescence; 0% DMSO, 100% Δ7-dafachronic acid; activation, % at 6.8 µM; 370,000 tested, 1.4% active;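 active means activation above the mean of all tested compounds plus 3 SD, cut at about 5.5% in these data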;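 further: 100% = response to 3 µM Δ7-dafachronic acid high control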
# APP 5'UTR act – APP 5'UTR luciferase reporter activation. SH-SY5Y APP 5'UTR luciferase reporter, luminescence; zero percent = DMSO vehicle wells. activation, % at 2 µM. 190,000 tested, 1% active;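 active means activation above a set limit, based on mean plus 3 SD of controls, cut at about 140% in these data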
# hgDAF12 agonist – hgDAF-12 agonism, primary luciferase screen; activation, % at 6.8 µM; 370,000 tested, 1.8% active; HEK293 GAL4-hgDAF12 UAS-luciferase reporter, agonist luminescence; normalized to butyrate control; AID 687014;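 active means activation above a cutoff set at the mean of all screened compounds plus 3 SD, cut at about 10% in these data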;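 further: 0% = DMSO wells and 100% = sodium butyrate wells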
# LXRb hcDAF ctr – LXR-beta agonism as hcDAF-12 counter-screen; shares compounds with hcDAF-12 act; HEK293 Gal4-LXR tk-luc reporter, luminescence, 24 h; normalized: DMSO 0%, positive control 100%; activation, % at 6.8 µM; 3,400 tested, under 10 active; AID 743027;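 active means mean percent activation of the reporter above a cutoff set as the average over tested compounds plus their standard deviation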
# Target sequence (P55055 whole entry, looked up, the tested form may be a part): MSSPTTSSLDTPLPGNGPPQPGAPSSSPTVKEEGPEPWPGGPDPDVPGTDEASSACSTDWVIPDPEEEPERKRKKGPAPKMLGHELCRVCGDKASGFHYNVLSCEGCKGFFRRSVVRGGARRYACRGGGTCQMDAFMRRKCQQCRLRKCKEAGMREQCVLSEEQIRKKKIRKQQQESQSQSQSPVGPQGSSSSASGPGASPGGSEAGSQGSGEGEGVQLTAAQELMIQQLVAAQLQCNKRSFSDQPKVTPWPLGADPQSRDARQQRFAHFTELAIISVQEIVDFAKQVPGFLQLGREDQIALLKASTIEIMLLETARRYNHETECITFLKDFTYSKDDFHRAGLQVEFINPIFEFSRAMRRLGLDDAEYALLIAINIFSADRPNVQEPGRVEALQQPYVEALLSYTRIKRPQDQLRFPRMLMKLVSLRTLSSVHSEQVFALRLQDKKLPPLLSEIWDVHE
# hcDAF12 ag – hcDAF-12 agonism, confirmation assay; shares compounds with hcDAF-12 act; HEK293 hcDAF-12 lit1-tk-luc reporter, luminescence; % of Δ7-dafachronic acid response; activation, % at 6.8 µM; 3,400 tested, 61% active; AID 743032;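 active means mean activation across triplicate tests above the threshold derived from the earlier primary screen, cut at about 5.5% in these data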;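 further: 0% = DMSO only wells and 100% = 3 µM Δ7-dafachronic acid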
# hgDAF12 ag – confirmation of H. glycines DAF-12 agonists | HEK293 GAL4-hgDAF12 luciferase reporter, agonist mode; percent of butyrate response | activation, % at 6.8 µM | shares compounds with hgDAF12 agonist | 3,300 tested, 80% active;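 active means mean activation over triplicate wells above the hit cutoff derived from the earlier primary screen, cut at about 11% in these data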;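 further: 0% = DMSO low control and 100% = 2 mM sodium butyrate high control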
# LXRb DAF12 ctr – counter-screen for DAF-12 agonists: agonists of human LXR-beta; 3,300 tested, under 10 active; shares compounds with hgDAF12 agonist; activation, % at 6.8 µM; AID 743051; HEK293 Gal4-LXR luciferase reporter, 24 h;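 active means mean activation of the triplicate above a set limit carried over from the primary screen, none filed active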
# Starred values were filed as active, the others as inactive; x = not tested or not shown.
SMILES,ssDAF-12 act,NF-kB expr up,hcDAF-12 act,APP 5'UTR act,hgDAF12 agonist,LXRb hcDAF ctr,hcDAF12 ag,hgDAF12 ag,LXRb DAF12 ctr
O=C(Nc1ccc2c(c1)OCCO2)c1cccs1,1,5.2*,8.3*,142*,19*,1,4,13*,1
COCCCN=Cc1c(C)[nH]n(-c2ccc(Br)c(C)c2)c1=O,1,2.7,7.6*,147*,18*,2,11*,10,1
COc1ccc(-c2nnc(SCC(=O)/C(C#N)=C(\C)N)o2)cc1,1,5.1*,6.7*,194*,16*,1,6.9*,18*,1
COc1ccccc1OC(C)C(=O)Nc1ccc2c(c1)OCCO2 (configuration not stated),-1,x,-2,x,-1,x,x,x,x
COc1cc(C(=O)Nc2ccc3c(c2)OCCO3)c(-n2cnnn2)cc1OC,-1,0.91,-2,1,-1,x,x,x,x
CN(C)c1cccc(-c2nccc(N3CCC(C(N)=O)CC3)n2)c1,-1,x,0,x,7,x,x,x,x
COc1ccccc1C(=O)Nc1ccc2c(c1)OCCO2,1,3.5*,6.8*,137*,14*,1,6.6*,14*,1
O=C(Nc1ccc2c(c1)OCCO2)c1ccc(Br)cc1,0,x,8.3*,x,15*,2,7.2*,14*,1
CC1CCN(C2=NC(=O)N(c3ccc(Br)cc3)C(=O)C2)CC1,0,x,0,x,2,x,x,x,x
CCOC(=O)C1=NOC(C(=O)Nc2cc(C)cc(C)c2)(C(=O)C2CC2)C1 (configuration not stated),-1,x,-2,x,1,x,x,x,x
O=[N+]([O-])c1cc(C=NN2CCN(Cc3ccccc3Cl)CC2)ccc1Cl,0,x,1,x,2,x,x,x,x
CCS(=O)(=O)Nc1ccc2c(c1)C(=O)N(C)[C@@H]1CC[C@H](CC(=O)NCCOC)O[C@H]1CO2,-1,x,1,x,1,x,x,x,x
Cn1c(C(=O)Nc2ccc3c(c2)OCO3)cc2sccc21,2.5*,8.9*,14*,153*,17*,1,16*,19*,1
COc1cc(SC)ccc1C(=O)Nc1ccc2c(c1)OCCO2,1,4.6*,8.2*,155*,14*,2,7.2*,16*,1
CN(C)c1cccc(-c2cnc(N3CCC(C(N)=O)CC3)s2)c1,1.8*,x,6.7*,x,17*,2,6.0*,19*,1
Nc1c(C(=O)Nc2ccc3c(c2)OCCO3)nnn1Cc1cccc(Br)c1,-1,x,3,x,3,x,x,x,x
O=C(/C=C\Nc1ccc2c(c1)OCO2)c1cccs1,1.0*,6.3*,8.3*,178*,17*,2,11*,12*,1
O=C1C[C@@H](c2ccccc2)N=C2N(Cc3ccc4c(c3)OCO4)C/C(=C/c3ccccc3)N12,-2,x,-3,x,-3,x,x,x,x
N#Cc1cccc(NC(=O)OCCCN2CCC3(CCCCC3)C2=O)c1,-1,x,-3,x,-2,x,x,x,x
O=C(Nc1ccc2c(c1)OCO2)c1ccc(Br)s1,1.6*,10*,13*,162*,25*,2,15*,22*,1
CCN(CC)C(=O)CC[C@@H]1CC[C@]2(CCCN(Cc3ccc(Cl)cc3)C2)O1,-1,x,-2,x,-2,x,x,x,x
Cc1noc(C(=O)Nc2ccc(C#N)cc2)c1Cl,-1,x,-2,x,5,x,x,x,x
Cc1cccc(CCNC(=O)c2ccc3c(c2)ncn3C2CCCCC2)c1,-1,x,-1,x,0,x,x,x,x
O=C(NC1=NCCS1)c1csc2ccccc12,1.1*,6.8*,8.3*,105,17*,2,10.0*,19*,1
COc1ccc(NC(=O)N(C)[C@H]2C[C@H]3c4[nH]c5c(-c6cccc(C)c6)cccc5c4CCN3C(=O)[C@H]2[C@H](C)O)cc1,-1,x,-4,x,-2,x,x,x,x
SMILES,ssDAF-12 act,NF-kB expr up,hcDAF-12 act,APP 5'UTR act,hgDAF12 agonist,LXRb hcDAF ctr,hcDAF12 ag,hgDAF12 ag,LXRb DAF12 ctr
Cc1cccc(Cn2cc(CN3CC(N(C)CCOC(=O)c4cc(C)cc(C)c4)CS3(=O)=O)nn2)c1 (configuration not stated),-2,x,-1,x,-1,x,x,x,x
CCc1ccc2oc(-c3cccc(N)c3)nc2c1,3.3*,3.9*,16*,110,16*,2,14*,24*,1
Cc1occc1-c1nnc(SCC(=O)N[C@@H]2CCc3ccccc32)n1-c1ccccc1,-1,x,0,x,0,x,x,x,x
CCCCCN1CCCCC(NC(=O)c2c(F)cccc2F)C1=O (configuration not stated),-2,x,2,x,0,x,x,x,x
Cc1ccc(Cn2nnc3c2-c2cc(F)ccc2S(=O)(=O)N(C(C)(C)C)C3)cc1,0,x,-2,x,-3,x,x,x,x
Nc1c(C(=O)Nc2ccc3c(c2)OCCO3)nnn1Cc1ccc(Br)cc1,1.3*,x,9.4*,x,22*,1,6.7*,22*,1
COc1cc(SC)ccc1C(=O)Nc1nccs1,1.3*,1,12*,190*,17*,2,14*,17*,1
Nc1c(-c2ccccc2)cnn1-c1cccc(Cl)c1,0,x,7.1*,x,15*,1,4,17*,1
O=C(Nc1ccc(N2CCCCC2)cc1)c1ccccc1,0,5.7*,7.2*,164*,15*,2,5,17*,1
CCc1ccc(NC(=O)c2onc(C)c2Cl)cc1,2.2*,6*,17*,135*,29*,2,18*,22*,1
COc1ccc(C(=O)Nc2nccs2)cc1OC,-1,1.3,0,-5,7,x,x,x,x
Cc1ccc(-c2nc3ccccc3nc2NN)cc1,2.2*,x,12*,x,18*,2,11*,20*,1
CCC[C@H]1[C@@H](OC(=O)NCCc2ccccc2)CC[C@@]23CCCN2C(=O)CCC[C@@H]13,-2,x,0,x,-4,x,x,x,x
COCc1nnc(NC(=O)c2ccc(OC)cc2OC)s1,0,4.4*,6.8*,101,15*,1,4,12*,1
CN1Cc2nnn(Cc3ccccc3)c2-c2cc(F)ccc2S1(=O)=O,-1,x,3,x,-2,x,x,x,x
O=C(Nc1ccc2c(c1)OCCO2)c1cc2ccccc2o1,1.0*,9.2*,12*,225*,20*,2,8.1*,17*,1
c1ccn(-c2ccc(-c3noc(CCc4ccncc4)n3)cc2)c1,-3,x,-6,x,-4,x,x,x,x
